From article PMC4336329 (PLoS ONE, 2015)
Among all 310,000 compounds or so, about 14,000 (4.5%) showed an effect of 50% or more. Effects have a minus sign here. This is one part of a sample in which strong results are shown more often than they occur.

These compounds were tested against human ether-à-go-go-related gene (hERG) potassium channel (human, UniProt Q12809) (assay: primary screen, population patch clamp on CHO cells stably expressing hERG; higher = less effect of the substance).
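Also: peak tail current of the secondary pulse compared with the same well before compound.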

Chain of human ether-à-go-go-related gene (hERG) potassium channel (Q12809 whole entry, looked up): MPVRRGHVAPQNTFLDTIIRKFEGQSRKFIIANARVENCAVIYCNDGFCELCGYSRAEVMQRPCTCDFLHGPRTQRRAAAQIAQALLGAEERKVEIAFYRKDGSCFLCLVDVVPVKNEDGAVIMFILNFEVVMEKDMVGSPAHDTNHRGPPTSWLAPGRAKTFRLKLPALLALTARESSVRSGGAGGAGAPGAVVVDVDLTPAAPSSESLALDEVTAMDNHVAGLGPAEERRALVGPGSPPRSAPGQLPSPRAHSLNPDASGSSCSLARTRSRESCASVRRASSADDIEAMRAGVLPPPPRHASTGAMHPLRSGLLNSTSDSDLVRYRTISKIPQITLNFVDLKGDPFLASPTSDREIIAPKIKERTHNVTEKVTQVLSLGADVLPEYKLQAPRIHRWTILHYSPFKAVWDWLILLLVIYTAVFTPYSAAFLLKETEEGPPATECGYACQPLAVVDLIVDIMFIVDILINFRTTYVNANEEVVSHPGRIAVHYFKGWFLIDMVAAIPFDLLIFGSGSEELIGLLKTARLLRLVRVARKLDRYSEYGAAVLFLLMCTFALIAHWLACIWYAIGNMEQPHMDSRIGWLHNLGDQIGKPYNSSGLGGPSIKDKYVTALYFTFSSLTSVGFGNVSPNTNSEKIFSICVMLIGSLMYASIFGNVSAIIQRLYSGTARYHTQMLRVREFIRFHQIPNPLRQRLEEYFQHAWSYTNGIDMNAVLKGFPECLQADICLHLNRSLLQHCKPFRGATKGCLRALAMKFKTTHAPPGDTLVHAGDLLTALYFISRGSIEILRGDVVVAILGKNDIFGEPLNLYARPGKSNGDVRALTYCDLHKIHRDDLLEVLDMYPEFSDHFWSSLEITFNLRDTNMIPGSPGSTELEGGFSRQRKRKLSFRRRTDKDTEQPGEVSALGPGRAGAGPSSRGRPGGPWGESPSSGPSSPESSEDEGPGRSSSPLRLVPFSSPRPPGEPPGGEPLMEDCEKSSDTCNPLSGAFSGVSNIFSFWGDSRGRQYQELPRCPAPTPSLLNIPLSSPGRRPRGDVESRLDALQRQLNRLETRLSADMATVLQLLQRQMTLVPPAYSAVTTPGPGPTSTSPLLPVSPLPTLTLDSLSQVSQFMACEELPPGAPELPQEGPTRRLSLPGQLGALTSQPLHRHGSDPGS

Structure (SMILES) | hERG current change (%, negative = inhibition) at 10uM [%]
O=C(CSc1ncn[nH]1)Nc1ccc2c(c1)OCCO2 | -26.9
O=C(Nc1cccnc1Cl)c1ccc(S(=O)(=O)N2CCCCCC2)cc1 | -8.39
CN(C)CCCN(C(=O)COc1ccccc1)c1nc2c(Cl)cccc2s1.Cl | -66.9
COc1ccccc1Nc1nc(N)nc(CN2CCN(Cc3ccc4c(c3)OCO4)CC2)n1 | -78.1
O=C(Nc1ccc2c(c1)OCO2)c1c(F)cccc1F | 3.95
Cc1nc2ccc([N+](=O)[O-])cc2c(=O)n1Cc1ccc(F)cc1 | -26.2
Cn1nc(C(=O)Nc2ccc(Cl)c(S(=O)(=O)N3CCOCC3)c2)c2ccccc2c1=O | -9.05
CCC1CCCCN1CCCNC(=O)c1ccc2nc(N3CCC(C)CC3)sc2c1 (centres unmarked) | -64.5
CCCC[n+]1ccc(-c2nc3ccc([N+](=O)[O-])cc3[nH]2)cc1 | -59.5
CC(C)N(C)C(=O)c1ccc(OC2CCN(CCc3ccccc3)CC2)cc1 | -40.8
COC(=O)COc1ccc(-c2nccc(-c3ccccn3)n2)cc1 | 13.3
O=C(Cn1c(=O)oc2cc(S(=O)(=O)N3CCCC3)ccc21)N1CCc2ccccc2C1 | -32.3
CCOc1ccccc1N1CCN(C(=O)CNC(=O)c2ccc(OC)c(OC)c2)CC1 | 11.9
CC(C)N(C(=O)Cn1c(SCC(=O)NCc2ccc3c(c2)OCO3)nc2ccccc21)C(C)C | -34.1
CCc1cc(Br)ccc1N1C(=O)C2CC=CCC2C1=O (centres unmarked) | 5.21
Fc1ccc(NC(=S)NC2CCN(Cc3ccccc3)CC2)cc1 | -30
CCOc1ccc(C(CCc2ccccc2)NC(=O)c2ccccc2)cc1OCC (centres unmarked) | -19.1
CCCCCCCN1C2=NCCN2c2ccccc21.Cl | -79.6
COc1ccc(CC(=O)Oc2ccc(C)cc2Br)cc1OC | 3.25
O=C(CSc1ccccc1Cl)N1CCC(c2nc3ccccc3s2)CC1 | -7.4
O=c1c2[nH]c3ccc(F)cc3c2ncn1CCN1CCOCC1 | -41.1

Structure (SMILES) | hERG current change (%, negative = inhibition) at 10uM [%]
O=c1oc2cc([N+](=O)[O-])ccc2nc1/C=C(\O)c1cccc(Br)c1 | 4.15
Cc1cccc(C)c1-n1c(C)nn(CC#N)c1=O | 19.1
COc1ccc(N2CCN(S(=O)(=O)CCNC(=O)c3ccco3)CC2)cc1 | -9.43
CCOc1ccc(S(=O)(=O)N2CCN(C(=O)c3cccnc3)CC2)cc1 | -29.3
COc1ccc2[nH]c(C)c(C(=O)CN3CCN(C/C=C/c4ccccc4)CC3)c2c1 | -25.8
Cc1ccccc1N1CCN(C2CCCN(C(=O)CCN3CCCO3)C2)CC1 (centres unmarked) | -0.397
S=C(Nc1ccccc1)Nc1ccc(OCc2ccccc2)cc1 | -0.702
O=C(Nc1nnc(CCN2CCCCC2)s1)c1ccc(Br)cc1 | -51.4
CCCC(c1nnnn1Cc1ccccc1)N1CCC(C(N)=O)CC1.Cl (centres unmarked) | -3.44
COc1ccccc1CN1CCCCC1C(=O)O (centres unmarked) | 9.48
COCCN(C(=O)Cc1cccs1)C(C(=O)NC1CCCC1)c1cc(OC)c(OC)c(OC)c1 (centres unmarked) | 8.79
Cc1ccc(C(CNS(=O)(=O)c2ccc(Cl)cc2)N2CCN(C)CC2)cc1 (centres unmarked) | -72.8
Cc1ncc(CN2CCCC(CCC(=O)NCc3ccccc3F)C2)s1 (centres unmarked) | 17.8
CC1CCCN(C(=O)CNC(=O)Cn2ccc3ccccc3c2=O)C1 (centres unmarked) | -5.78
C/C(=N\Nc1nccnc1Cl)c1ccc([N+](=O)[O-])cc1 | -4.09
NC(=O)c1ccccc1NC(=O)c1ccc2c(c1)OCO2 | 5.14
CCN1CCCC1CN(Cc1cc2ccc(C)cc2[nH]c1=O)C(=S)Nc1ccc(OC)cc1OC (centres unmarked) | -74.5
COc1ccc(N2CC(C(=O)Nc3nc4ccc(F)cc4s3)CC2=O)c(OC)c1 (centres unmarked) | -56.3
Cc1csc(-c2coc3cc(O)cc(C)c3c2=O)n1 | 2.27
CC(=O)Nc1ccc(S(=O)(=O)NCCc2c[nH]c3ccc(C)cc23)cc1 | 26.2
